Results published in PubChem BioAssay AID1159580 (chemical genetic matrix, 2015).
The whole screen tested about 5,500 compounds, of which about 2,000 (36%) were called active. Not shown: some 18% with an inconclusive outcome. No stated cut-off is given here; in the data, active means normalized growth mostly below about 0.91 (no sharp cut-off); inconclusive means no clear call, values can overlap the other calls; inactive means mostly above about 0.92. The list shows a part of the results.

Assay: chemical genetic growth profiling, strain panel (AID 1159580);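 further: tested at 20 µM; growth read once vehicle control cultures reached saturation at 30 °C; 1 = growth at the plate median or of vehicle wells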
Conditions: growth OD

Measured: normalized growth

CN(C)CCc1c[nH]c2ccc(CS(=O)(=O)N3CCCC3)cc12
inactive: S. cerevisiae deletion strains, locus YJR075W, strain HOC1, stronger effect = lower value 1 | S. cerevisiae deletion strains, locus YKL009W, strain mrt4, stronger effect = lower value 0.992 | S. cerevisiae deletion strains, locus YKL068W, stronger effect = lower value 0.987 | S. cerevisiae deletion strains, locus YKL085W, strain MDH1 (second series), stronger effect = lower value 0.983 | S. cerevisiae deletion strains, locus YKL085W, strain MDH1, stronger effect = lower value 0.983 | S. cerevisiae deletion strains, locus YKL160W, strain elf1, stronger effect = lower value 1.03 | S. cerevisiae deletion strains, locus YKL190W, strain CNB1, stronger effect = lower value 1 | S. cerevisiae deletion strains, locus YKR001C, strain vps1, stronger effect = lower value 0.988 | S. cerevisiae deletion strains, locus YKR026C, strain gcn3, stronger effect = lower value 0.976 | S. cerevisiae deletion strains, locus YKR091W, strain srl3, stronger effect = lower value 1.01 | S. cerevisiae deletion strains, locus YLL001W, strain dnm1, stronger effect = lower value 0.971 | S. cerevisiae deletion strains, locus YLL026W, stronger effect = lower value 0.98 | S. cerevisiae deletion strains, locus YLL041C, strain sdh2, stronger effect = lower value 1 | S. cerevisiae deletion strains, locus YLR027C, strain aat2, stronger effect = lower value 0.997 | S. cerevisiae deletion strains, locus YLR039C, strain RIC1, stronger effect = lower value 0.971 | S. cerevisiae deletion strains, locus YLR058C, strain SHM2, stronger effect = lower value 0.991 | S. cerevisiae deletion strains, locus YLR102C, strain apc9, stronger effect = lower value 0.995 | S. cerevisiae deletion strains, locus YLR113W, strain HOG1, stronger effect = lower value 0.979 | S. cerevisiae deletion strains, locus YLR221C, strain rsa3, stronger effect = lower value 0.96 | S. cerevisiae deletion strains, locus YLR258W, strain gsy2, stronger effect = lower value 1 | S. cerevisiae deletion strains, locus YLR262C, strain YPT6 (second series), stronger effect = lower value 1 | S. cerevisiae deletion strains, locus YLR262C, strain YPT6, stronger effect = lower value 0.968 | S. cerevisiae deletion strains, locus YLR268W, strain sec22, stronger effect = lower value 0.971 | S. cerevisiae deletion strains, locus YLR320W, strain mms22, stronger effect = lower value 0.945 | S. cerevisiae deletion strains, locus YLR330W, strain CHS5, stronger effect = lower value 0.988 | S. cerevisiae deletion strains, locus YLR342W, strain FKS1 (second series), stronger effect = lower value 1.02 | S. cerevisiae deletion strains, locus YLR342W, strain FKS1, stronger effect = lower value 1.01 | S. cerevisiae deletion strains, locus YLR357W, strain rsc2, stronger effect = lower value 1.01 | S. cerevisiae deletion strains, locus YLR370C, strain arc18, stronger effect = lower value 0.992 | S. cerevisiae deletion strains, locus YLR371W, strain rom2, stronger effect = lower value 0.983 | S. cerevisiae deletion strains, locus YLR384C, strain iki3, stronger effect = lower value 0.983 | S. cerevisiae deletion strains, locus YLR418C, strain cdc73, stronger effect = lower value 0.959 | S. cerevisiae deletion strains, locus YML016C, strain PPZ1, stronger effect = lower value 0.987 | S. cerevisiae deletion strains, locus YML032C, strain rad52, stronger effect = lower value 0.99 | S. cerevisiae deletion strains, locus YML120C, strain ndi1, stronger effect = lower value 0.972 | S. cerevisiae deletion strains, locus YML124C, strain tub3, stronger effect = lower value 0.979 | S. cerevisiae deletion strains, locus YMR058W, strain fet3, stronger effect = lower value 0.976 | S. cerevisiae deletion strains, locus YMR078C, strain ctf18, stronger effect = lower value 0.986 | S. cerevisiae deletion strains, locus YMR125W, strain sto1, stronger effect = lower value 0.999 | S. cerevisiae deletion strains, locus YMR129W, stronger effect = lower value 0.98 | S. cerevisiae deletion strains, locus YMR205C, strain PFK2, stronger effect = lower value 0.967 | S. cerevisiae deletion strains, locus YMR223W, strain ubp8, stronger effect = lower value 0.996 | S. cerevisiae deletion strains, locus YMR231W, strain pep5, stronger effect = lower value 0.991 | S. cerevisiae deletion strains, locus YMR263W, strain SAP30, stronger effect = lower value 1.01 | S. cerevisiae deletion strains, locus YMR307W, strain GAS1, stronger effect = lower value 0.994 | S. cerevisiae deletion strains, locus YNL067W, strain RPL9B, stronger effect = lower value 1.03 | S. cerevisiae deletion strains, locus YNL071W, strain lat1, stronger effect = lower value 0.985 | S. cerevisiae deletion strains, locus YNL128W, strain TEP1, stronger effect = lower value 1 | S. cerevisiae deletion strains, locus YNL153C, strain GIM3, stronger effect = lower value 0.995 | S. cerevisiae deletion strains, locus YNL183C, strain NPR1, stronger effect = lower value 0.926 | S. cerevisiae deletion strains, locus YNL209W, strain ssb2, stronger effect = lower value 0.974 | S. cerevisiae deletion strains, locus YNL233W, strain BNI4, stronger effect = lower value 0.988 | S. cerevisiae deletion strains, locus YNL248C, strain rpa49, stronger effect = lower value 1.03 | S. cerevisiae deletion strains, locus YNL250W, strain rad50, stronger effect = lower value 0.986 | S. cerevisiae deletion strains, locus YNL271C, strain bni1, stronger effect = lower value 0.984 | S. cerevisiae deletion strains, locus YNL298W, strain CLA4, stronger effect = lower value 0.981 | S. cerevisiae deletion strains, locus YNL307C, strain MCK1, stronger effect = lower value 0.985 | S. cerevisiae deletion strains, locus YNL322C, strain KRE1 (second series), stronger effect = lower value 1.02 | S. cerevisiae deletion strains, locus YNL322C, strain KRE1, stronger effect = lower value 0.999 | S. cerevisiae deletion strains, locus YNR049C, strain mso1, stronger effect = lower value 0.997 | S. cerevisiae deletion strains, locus YNR052C, strain pop2, stronger effect = lower value 0.992 | S. cerevisiae deletion strains, locus YOL006C, strain TOP1, stronger effect = lower value 0.959 | S. cerevisiae deletion strains, locus YOL012C, strain htz1 0.726 | S. cerevisiae deletion strains, locus YOL147C, strain pex11, stronger effect = lower value 0.995 | S. cerevisiae deletion strains, locus YOR001W, strain rrp6, stronger effect = lower value 0.938 | S. cerevisiae deletion strains, locus YOR061W, strain CKA2, stronger effect = lower value 0.994 | S. cerevisiae deletion strains, locus YOR069W, strain VPS5, stronger effect = lower value 0.992 | S. cerevisiae deletion strains, locus YOR070C, strain gyp1, stronger effect = lower value 1 | S. cerevisiae deletion strains, locus YOR080W, strain dia2, stronger effect = lower value 1 | S. cerevisiae deletion strains, locus YOR083W, strain WHI5, stronger effect = lower value 1 | S. cerevisiae deletion strains, locus YOR106W, strain vam3, stronger effect = lower value 1.04 | S. cerevisiae deletion strains, locus YOR136W, strain idh2, stronger effect = lower value 0.983 | S. cerevisiae deletion strains, locus YOR144C, strain elg1, stronger effect = lower value 0.981 | S. cerevisiae deletion strains, locus YOR184W, strain ser1, stronger effect = lower value 0.989 | S. cerevisiae deletion strains, locus YOR231W, strain MKK1, stronger effect = lower value 0.957 | S. cerevisiae deletion strains, locus YOR265W, strain rbl2, stronger effect = lower value 0.99 | S. cerevisiae deletion strains, locus YOR270C, strain vph1, stronger effect = lower value 0.945 | S. cerevisiae deletion strains, locus YOR290C, strain snf2, stronger effect = lower value 1.02 | S. cerevisiae deletion strains, locus YOR316C, strain cot1, stronger effect = lower value 0.989 | S. cerevisiae deletion strains, locus YPL051W, strain arl3, stronger effect = lower value 1.02 | S. cerevisiae deletion strains, locus YPL055C, strain LGE1, stronger effect = lower value 1.02 | S. cerevisiae deletion strains, locus YPL078C, strain atp4, stronger effect = lower value 1.02 | S. cerevisiae deletion strains, locus YPL106C, strain sse1, stronger effect = lower value 1.02 | S. cerevisiae deletion strains, locus YPL240C, strain hsp82, stronger effect = lower value 0.985 | S. cerevisiae deletion strains, locus YPL241C, strain CIN2, stronger effect = lower value 1.03 | S. cerevisiae deletion strains, locus YPL256C, strain CLN2, stronger effect = lower value 0.959 | S. cerevisiae deletion strains, locus YPR119W, strain clb2, stronger effect = lower value 0.994 | S. cerevisiae deletion strains, locus YPR141C, strain kar3, stronger effect = lower value 0.983 | S. cerevisiae deletion strains, locus YPR163C, strain tif3, stronger effect = lower value 0.985 | S. cerevisiae deletion strains, locus YPR167C, strain met16, stronger effect = lower value 0.982 | S. cerevisiae deletion strains, strain wtn01, stronger effect = lower value 0.99 | S. cerevisiae strains, strain wild type, stronger effect = lower value 1.02
